{"source": "paper PMC5540273", "about": "(PLoS ONE, 2017);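 also: KINOMEscan kinase panel screen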"}
{"tested_on": "T1, MLCK", "T1 construct": "gene MYLK3", "settings": "concentration: 1 μM, replicates: in singlicate; n = 1", "units": {"%Inh": "%"}}
{"smiles": "COc1ccc(Nc2nccc(N3CCC(NC(=O)Nc4cccc(C(C)=O)c4)C3)n2)cc1", "note": "(stereo not drawn) [GSK1379731]", "%Inh": 5}
{"smiles": "Fc1ccc(-c2nn3c(OCC(F)(F)F)cccc3c2-c2ccncc2)cc1", "note": "[GW514784]", "%Inh": 0}
{"smiles": "Cc1cn2c(=O)cc(N3CCOCC3)nc2n1Cc1cccc(Cl)c1Cl", "note": "[GSK2334006]", "%Inh": 0}
{"smiles": "Fc1ccc(-c2ncn(CCCN3CCOCC3)c2-c2cccnc2)cc1", "note": "[SB-211743]", "%Inh": 0}
{"smiles": "C[C@@H](Oc1cc(-n2cnc3ccc(NC(=O)NC(C)(C)C)cc32)sc1C(N)=O)c1ccccc1Cl", "note": "[GSK346294]", "%Inh": 0}
{"smiles": "Cc1ccc(C(=O)NCC(N)=O)cc1-n1c(C)cc(OCc2ccc(F)cc2F)c(Br)c1=O", "%Inh": 0}
{"smiles": "c1ccc(-c2n[nH]cc2-c2ccnc3ccccc23)nc1", "note": "[GW271431]", "%Inh": 10}
{"smiles": "O=C1Cc2cc(Nc3nc(NCc4cccc(S(=O)(=O)C(F)(F)F)c4)ncc3C(F)(F)F)ccc2N1", "%Inh": 10}
{"smiles": "NCC(NC(=O)c1cc(-c2cn[nH]c2)c(-c2ccnc3[nH]ccc23)s1)c1ccccc1.O=C(O)C(F)(F)F.O=C(O)C(F)(F)F", "note": "(stereo not drawn) [GSK1325775]", "%Inh": 96.3}
{"smiles": "COc1ccc(Nc2nccc(N3CCC(NC(=O)Nc4cc(C)ccc4C)C3)n2)cc1", "note": "(stereo not drawn) [GSK1379741]", "%Inh": 11}
{"smiles": "CC(C)Oc1ccc2c(-c3ccnc(Nc4ccc(N5CCN(C)CC5)cc4)n3)cnn2n1", "note": "[GW696155]", "%Inh": 42}
{"smiles": "O=C(c1ccc(-c2cc(-c3c[nH]nc3-c3ccccn3)ccn2)cc1)N1CCOCC1", "note": "[GW812171]", "%Inh": 0}
{"smiles": "CN(C(=O)c1ccc(-c2cc(-c3c[nH]nc3-c3ccccn3)ccn2)cc1)C1CCOCC1", "note": "[GW810083]", "%Inh": 0}
{"smiles": "O=C(Nc1cccc(-c2nn3ncccc3c2-c2ccnc(Nc3cccc(C(F)(F)F)c3)n2)c1)c1c(F)cccc1F", "note": "[GSK299495]", "%Inh": 11}
{"smiles": "Cl.Oc1cccc(Nc2ccnc3cc(-c4ccncc4)ccc23)c1", "note": "[GW494601]", "%Inh": 0}
{"smiles": "O=c1cc(N2CCOCC2)nc2n(Cc3cccc(F)c3)ccn12", "note": "[GSK2297430]", "%Inh": 0}
{"smiles": "COc1ccc(CNC(=O)NC2CCN(c3ccnc(Nc4ccc(OC)cc4)n3)C2)cc1", "note": "(stereo not drawn) [GSK1379727]", "%Inh": 0}
{"smiles": "CCc1nc(-c2cccc(C)c2)c(-c2ccnc(NCc3ccccc3)c2)s1", "%Inh": 0}
{"smiles": "CCc1ccnc(/C=C/c2n[nH]c3cc(Sc4ccccc4C(=O)NC)ccc23)c1", "%Inh": 1}
{"smiles": "Cc1nnc(-c2ccc(C)c(-c3ccc(C(=O)Nc4ccc(NS(C)(=O)=O)cc4)cc3)c2)o1", "note": "[GW702865]", "%Inh": 12}
{"smiles": "Cc1nnc(-c2ccc3ncc(-c4ccc(S(C)=O)cc4)n3c2)o1", "note": "(stereo not drawn)", "%Inh": 0}
{"smiles": "CC(=O)Nc1ccc(COc2ccc(Nc3ccnc4cc(-c5ccccn5)ccc34)cc2)cc1.Cl", "note": "[GW440148]", "%Inh": 5}
{"smiles": "CCn1cnc2c(N)ncnc21", "note": "[GW345098]", "%Inh": 1}
{"smiles": "Cc1nnc(-c2ccc3occ(-c4ccc(C(C)O)cc4)c3c2)o1", "note": "(stereo not drawn)", "%Inh": 14}
{"smiles": "O=c1cc(N2CCOCC2)nc2n(Cc3cccc(Cl)c3Cl)c(C3CC3)nn12", "note": "[GSK2358994]", "%Inh": 0}
{"smiles": "O=C(NCCCN1CCOCC1)c1cccc(Nc2nccc(Nc3ccc(Oc4ccccc4)cc3)n2)c1", "note": "[GW663929]", "%Inh": 0}
{"smiles": "[2H]C([2H])(c1cccc(C(F)(F)F)c1C)n1ccn2c(=O)nc(N3CCOCC3)cc12", "note": "[GSK2336394]", "%Inh": 3}
{"smiles": "NS(=O)(=O)CCc1cccc(Nc2nccc(-c3c(-c4cccc(NC(=O)c5c(F)cccc5F)c4)nn4ccccc34)n2)c1", "note": "[GSK336735]", "%Inh": 20}
{"smiles": "Cl.Cl.Cl.Fc1ccc(-c2ncn(C3CCNCC3)c2-c2ccnc(Nc3ccccc3)n2)cc1", "note": "[SB-238039]", "%Inh": 0}
{"smiles": "CN1c2ccc(NCc3ccc(F)cc3)cc2-c2c(cnn2C)S1(=O)=O", "%Inh": 0}
{"smiles": "COCCNC(=O)c1ccc(-c2cc(C(=O)NC3CC3)cc(F)c2C)cc1", "note": "[GW868318]", "%Inh": 13}
{"smiles": "N#Cc1ccc(-c2cc(-c3c[nH]nc3-c3ccccn3)ccn2)cc1", "note": "[GW693028]", "%Inh": 0}
{"smiles": "O=C(NOCC1CC1)c1ccc(F)c(F)c1Nc1ccc(I)cc1Cl", "%Inh": 0}
